According to PubChem BioAssay (NCI):
This is part of a sample that, as a whole, favours compounds with a hit. Of some 79,000 tested, about 15% had one in any assay. Unmarked numbers belong to inactive results. Activity calls are given as the source filed them. Cut-off read from the data, not from the text of the source: active = growth inhibition above about 70%; inactive = the rest. Where a SMILES comes first, the peptide text is derived from it.

Key:
[1] = NCI Yeast Anticancer Drug Screen. Data for the rad50 strain (AID 155);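 note: 0% = growth of vehicle-only cultures of the same strain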; conditions: S. cerevisiae rad50 strain growth inhibition; at 50.0 µM; stronger effect = higher value
In short: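 Inhibition values express reduced yeast growth in compound-treated cultures relative to vehicle-treated controls.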

[2] = NCI Yeast Anticancer Drug Screen. Data for the mec2-1 strain (AID 157); conditions: S. cerevisiae mec2-1 strain, at 50.0 µM, stronger effect = higher value
In short: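 Mutant yeast (mec2-1) grown with compound; growth inhibition relative to vehicle control reported.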

[3] = NCI Yeast Anticancer Drug Screen. Data for the sgs1 mgt1 strain (AID 161);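 note: 0% = growth of cultures given vehicle only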; conditions: S. cerevisiae sgs1 mgt1 strain, at 50.0 µM, stronger effect = higher value
In short: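 Percent growth inhibition was derived by comparing compound-exposed mutant yeast with vehicle-exposed cultures. The strain carries alterations in DNA damage repair.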

[4] = NCI Yeast Anticancer Drug Screen. Data for the cln2 rad14 strain (AID 165);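 note: 0% = growth equal to vehicle treated cultures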; conditions: S. cerevisiae cln2 rad14 strain, at 50.0 µM, stronger effect = higher value
In short: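 Readout is yeast growth inhibition versus vehicle-treated controls, using a strain with cln2 and rad14 alterations exposed to compound.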

[5] = NCI Yeast Anticancer Drug Screen. Data for the bub3 strain (AID 167); conditions: S. cerevisiae bub3 mutant strain, at 50.0 µM, stronger effect = higher value
In short: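 Steps: expose the mutant yeast strain to compound; grow alongside vehicle-treated cultures; measure growth; express inhibition against the vehicle cultures.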

[6] = NCI Yeast Anticancer Drug Screen. Data for the mlh1 rad18 strain (AID 175); conditions: S. cerevisiae mlh1 rad18 strain growth inhibition; at 50.0 µM; stronger effect = higher value
In short: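 Genetically defined yeast (DNA repair-deficient) exposed to compounds; growth inhibition determined relative to vehicle.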

Row | Structure (SMILES) | growth inhibition [1] | growth inhibition [2] | growth inhibition [3] | growth inhibition [4] | growth inhibition [5] | growth inhibition [6]
1 | O=C(Nc1cc([N+](=O)[O-])cc2c1[nH]c(=O)c1ccccc12)C(F)(F)F | 26.2% | -2.8% | 10.8% | -41.2% | -7.4% | -0.25%
2 | CC(C)(C)c1ccc(C(=O)NCSCC(NC(=O)CCC(N)C(=O)O)C(=O)NCC(=O)O)cc1 (stereo unspecified) | -10.4% | 1% | -10.7% | -7.75% | 0.85% | 14.8%
3 | COC(=O)CC1=NNC(=O)C1 | -11.7% | -15.1% | -14% | -18.1% | -7.35% | -19.8%
4 | COc1cc(C=C2C(=O)NC(=O)NC2=O)ccc1OCc1ccccc1 | -0.15% | -1.5% | -1.1% | 3.3% | -22.3% | -42.6%
5 | CCC1COC(Nc2cccc3c2CCCC3)=N1 (stereo unspecified) | -0.05% | -6.7% | -8.75% | -30.4% | 17.7% | 4.55%
6 | COC(=O)c1nc(N)nc(C(=O)OC)c1C(=O)c1c(C)[nH]c2ccccc12 | -9.85% | -20% | -36.9% | -30.1% | -28.4% | -25.6%
7 | Cn1c(=O)c(Cl)c(N=[N+]=[N-])c2ccccc21 | 45.1% | 37.4% | 44% | 51% | 22% | 30.2%
8 | CC(=O)[C@@]1(O)CC[C@H]2[C@@H]3C[C@H](C)C4=CC(=O)CC[C@]4(C)[C@H]3[C@@H](O)C[C@@]21C | -27.9% | -8.8% | -19.1% | -36.2% | 12.7% | -22.4%
9 | Cc1ccc(Nc2nc(C)c(C(=O)CC(=O)C(=O)Nc3c(C)cccc3C(C)(C)C)s2)cc1 | 14.2% | -17.6% | -0.4% | -19.2% | -1.05% | 2.85%
10 | O=C1c2ccccc2C2CC1c1ccccc12 (stereo unspecified) | 6.35% | -1.6% | -1.7% | -7.7% | -16.4% | -5.4%
11 | CCCC#CCN(CCCC)CCCC | -8.95% | 0.15% | -3.8% | -7.9% | 58% | -20.1%
12 | CCc1ccccc1NC(=O)CCc1nc(=S)[nH][nH]1 | -24.8% | 9.6% | 2.9% | 32.4% | 20.1% | 6.15%
13 | COC1CC(NC(C)=O)C2OC(c3ccccc3)OCC2O1 (stereo unspecified) | 4.35% | 11.2% | -10.2% | 6.1% | -3.45% | 4.45%
14 | N#CC(C#N)=C(N)/C(C#N)=C\c1ccnc2ccccc12 | -28.9% | -1.75% | -3% | 15.1% | 0.65% | -18.2%
15 | NCCCCC(NC(=O)C(N)Cc1cnc[nH]1)C(=O)O (stereo not drawn) (H-His-Lys-OH; configuration not given here) | 4.1% | -5.75% | -4% | 13.3% | 7.55% | -12.2%
16 | CCOC(=O)/C(Cc1cnc2ccccc2n1)=N\O | -1% | -4.4% | -8.95% | -52.5% | 5.7% | -24.9%
17 | CCN(CC)CCCN1CCc2c([nH]c3ccccc23)C1c1cccnc1 (stereo unspecified) | -4.2% | -18.4% | -0.3% | 5.9% | -18.1% | -17.4%
18 | CCCCONC(N)=O | -12.2% | -11.1% | -23.4% | 7.75% | -5.15% | -5.95%
19 | Cc1cccc(C)c1NC(=O)OC(C)C | 4.8% | 5.65% | -28.3% | -32.5% | 11.8% | -12.7%
20 | CCCC(=O)NS(=O)(=O)c1ccc(C)cc1 | 2.85% | 7.3% | 3.45% | -24.9% | 0.25% | 5.75%
21 | CC(=O)CC(=O)Nc1ccc(Cl)cc1 | -2.75% | -27.9% | 12.2% | 3.85% | -5.55% | 8.45%

Row | Structure (SMILES) | growth inhibition [1] | growth inhibition [2] | growth inhibition [3] | growth inhibition [4] | growth inhibition [5] | growth inhibition [6]
22 | COc1ccc(NC(C)=O)c(C(=O)CCNC(C)=O)c1 | -5.85% | -15.4% | -31.1% | -7.4% | -40% | -23.4%
23 | CN(C)c1nc2nc[nH]c2c(=S)n1C | 7.45% | 6% | 4.1% | 24.6% | -9.6% | 0.15%
24 | O=C(Nc1cccnc1)c1ccc([N+](=O)[O-])s1 | 11.1% | 0.6% | 29.3% | 9.25% | 11.1% | 16.1%
25 | CC1=Cc2cc3[n-]c(cc4nc(cc5[n-]c(cc1n2)c(C)c5CCC(=O)O)C(CCC(=O)O)=C4C)cc3C.[Cu+2] | 0.9% | -0.9% | 10.3% | -49.5% | 15.2% | -0.5%
26 | COc1ccc(N=Cc2ccc(N(CCC#N)S(=O)(=O)c3ccccc3)cc2)cc1 | 0.2% | -13.3% | 2.05% | 11.2% | 9.25% | -3.15%
27 | NC(=S)N=Nc1c(O)[nH]c2c(Cl)cc(Cl)cc12 | 6.7% | -14.2% | 28.6% | 7.15% | 13.8% | -8.95%
28 | Cc1nc2c(ccc3cc4ccccc4cc32)cc1N(CCO)CCO | 28.1% | -0.75% | -0.15% | 20.9% | 16.6% | 18.1%
29 | C/C=C/[C@@]1(OC(=O)c2ccccc2)C[C@@H]2CCCC[C@@H]21 | 35.4% | 11.1% | 37.4% | 23.3% | 12.9% | 31.6%
30 | CCOC(=O)C(CN(CC)CC)c1ccccc1 (stereo unspecified) | -1.15% | -6.35% | -3.25% | 1.8% | 1.95% | 10.3%
31 | CCCCC/C=C/C(CC)(C(=O)OCC)C(=O)OCC | -5.95% | 20.9% | 13.6% | -60% | 40.9% | 6.1%
32 | CCOc1cccc2c1N[S@@](=O)S2 | 4.85% | -26.7% | 11.5% | 16.2% | 7.8% | 33.6%
33 | CN(C)C(=S)/N=c1\ssc(=S)n1Cc1cccs1 | -11.1% | -19.5% | -19.6% | 6.75% | -9.4% | 12%
34 | CCSc1nnc(-c2ccccc2)nc1Cc1ccc(OC)cc1 | -38.2% | -13.2% | -62.7% | -12.8% | -30.5% | -39.5%
35 | O=C1c2cccc3cc([N+](=O)[O-])cc(c23)C(=O)N1Cc1ccco1 | 24.6% | 8.85% | 32.2% | 16.8% | 7.65% | 0.95%
36 | COc1ccc(C(=O)CC(=O)CCC(=O)Nc2ccc(Cl)cc2Cl)cc1 | 26.4% | 19.1% | 20.9% | 19.8% | 8.2% | 7.75%
37 | CCCC1=NCCO1 | -10.9% | -26.6% | -6.65% | 0.45% | -6.95% | -13.7%
38 | Cc1cccc2nc(-c3ccccn3)n(CCc3ccncc3)c12 | 98.8% (active) | 99.2% (active) | 99.2% (active) | 98.1% (active) | 98.8% (active) | 98.7% (active)
39 | O=C(N/N=C/c1cccc(F)c1)c1ccncc1 | 8.4% | 1% | -2.05% | -23.9% | -0.35% | 8.35%
40 | COC(=O)/C=C/c1ccc(OC)c(OC)c1 | 22.3% | 0.4% | 13.6% | -2.2% | 64.5% | 50%
41 | CC(=O)OCC1OC(n2cnc3c(N)ncnc32)C2OC(C)(C)OC12 (stereo unspecified) | 11.4% | -30.2% | -19.1% | 1.45% | -1.9% | -12.8%
